Experimental data taken from PubChem BioAssay (EPA / NIEHS).
Values joined by “and” are separate entries in the source; they are usually repeats but may differ in a detail not shown here. Equal values may be shown once. Where a structure was tested more than once in an assay, its records may differ in their call. Active and inactive are the calls of the source. Rule for the calls: active = hit-call score of the fitted dose curve at least 0.9, where 1 is the maximum; inactive = score below 0.9.

Key:
[1] = read-out: Tissue Factor, F3 (gene 2152); assay: BSK_CASM3C_TissueFactor: BioMAP Diversity Plus: CASM3C Assay for Tissue Factor Biomarker Activity (AID 2283052); settings: primary human coronary artery smooth muscle cells; actives raise or lower the signal;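 note: cell surface tissue factor protein level read by ELISA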
[2] = read-out: Interferon-gamma inducible Protein 10 (IP10), CXCL10 (gene 3627); assay: BSK_hDFCGF_IP10: BioMAP Diversity Plus: hDFCGF Assay for Interferon-gamma inducible Protein 10 (IP10) Biomarker Activity (AID 2283053); settings: primary human foreskin fibroblasts; actives raise or lower the signal
Summary of the method: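 ELISA quantification of IP-10 after a 24 h chemical exposure of human dermal foreskin fibroblast primary cultures. Both increases and decreases versus DMSO fitted.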

[3] = read-out: Epidermal growth factor receptor (EGFR), EGFR (gene 1956); assay: BSK_hDFCGF_EGFR: BioMAP Diversity Plus: hDFCGF Assay for Epidermal growth factor receptor (EGFR) Biomarker Activity (AID 2283057); settings: primary human foreskin fibroblasts; actives raise or lower the signal
Summary of the method: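 EGFR levels by ELISA in human dermal fibroblast cultures, 24 h post-treatment, fitted bidirectionally versus DMSO. Parallel wells stained with sulforhodamine B to detect overt cytotoxicity.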

[4] = read-out: Interleukin-8 (IL8), CXCL8 (gene 3576); assay: BSK_hDFCGF_IL8: BioMAP Diversity Plus: hDFCGF Assay for Interleukin-8 (IL8) Biomarker Activity (AID 2283058); settings: primary human foreskin fibroblasts; actives raise or lower the signal
Summary of the method: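 Primary human foreskin fibroblasts (hDFCGF system) dosed with chemical; IL-8 measured by ELISA 24 hours later. Bidirectional curve fitting relative to DMSO baseline; cytotoxicity tracked in parallel cultures by SRB total protein staining.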

[5] = BSK_hDFCGF_Proliferation: Cell Proliferation Assessment in the BioMAP Diversity Plus: hDFCGF Assay (AID 2283059); settings: primary human foreskin fibroblasts;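 note: curves fitted for both rise and fall of signal versus DMSO baseline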
Summary of the method: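 Total protein read at 560 nm after 0.1% SRB staining of TCA-fixed human skin fibroblasts, […]. Activity is fitted in both directions relative to DMSO as baseline.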

[6] = read-out: Monokine induced gamma interferon (MIG), CXCL9 (gene 4283); assay: BSK_hDFCGF_MIG: BioMAP Diversity Plus: hDFCGF Assay for Monokine induced gamma interferon (MIG) Biomarker Activity (AID 2283063); settings: primary human foreskin fibroblasts; actives raise or lower the signal
Summary of the method: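 MIG/CXCL9 measured by ELISA 24 h after dosing primary human skin fibroblasts. Activity fitted in both directions against DMSO controls. Cytotoxicity was checked in parallel cultures by SRB staining read at 560 nm.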

[7] = read-out: Matrix Metallopeptidase 1 (MMP1), MMP1 (gene 4312); assay: BSK_hDFCGF_MMP1: BioMAP Diversity Plus: hDFCGF Assay for Matrix Metallopeptidase 1 (MMP1) Biomarker Activity (AID 2283064); settings: primary human foreskin fibroblasts; actives raise or lower the signal
Summary of the method: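 MMP1 levels quantified by ELISA 24 h after dosing human dermal fibroblast cultures, with parallel SRB total-protein staining for overt cytotoxicity. Data fitted in both directions against DMSO baseline.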

[8] = read-out: Vascular cell adhesion molecule 1 (VCAM1), VCAM1 (gene 7412); assay: BSK_hDFCGF_VCAM1: BioMAP Diversity Plus: hDFCGF Assay for Vascular cell adhesion molecule 1 (VCAM1) Biomarker Activity (AID 2283065); settings: primary human foreskin fibroblasts; actives raise or lower the signal;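 for AC50: VCAM-1 protein level quantified by ELISA after 24 h chemical exposure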
Summary of the method: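 Human foreskin fibroblast primary cells dosed with chemical, VCAM-1 measured by ELISA at 24 h. Bidirectional curve fitting relative to DMSO as negative control/baseline.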

[9] = read-out: Plasminogen activator inhibitor-1 (PAI1), SERPINE1 (gene 5054); assay: BSK_hDFCGF_PAI1: BioMAP Diversity Plus: hDFCGF Assay for Plasminogen activator inhibitor-1 (PAI1) Biomarker Activity (AID 2283066); settings: primary human foreskin fibroblasts; actives raise or lower the signal
Summary of the method: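 PAI-1 levels in human dermal foreskin fibroblasts were quantified by ELISA 24 h after dosing, with gain or loss analysed against DMSO. Overt cytotoxicity was checked by sulforhodamine B total-protein staining in parallel cultures.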

[10] = read-out: Intercellular Adhesion Molecule 1 (ICAM1), ICAM1 (gene 3383); assay: BSK_KF3CT_ICAM1: BioMAP Diversity Plus: KF3CT Assay for Intercellular Adhesion Molecule 1 (ICAM1) Biomarker Activity (AID 2283067); settings: primary human keratinocytes with fibroblasts; actives raise or lower the signal
Summary of the method: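 Human keratinocyte–foreskin fibroblast co-culture was treated for 24 h. Cell-surface ICAM-1 was quantified by ELISA, fitted bidirectionally relative to DMSO. Cytotoxicity was checked in parallel cultures by SRB total-protein staining.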

[11] = read-out: Interferon-gamma inducible Protein 10 (IP10), CXCL10 (gene 3627); assay: BSK_KF3CT_IP10: BioMAP Diversity Plus: KF3CT Assay for Interferon-gamma inducible Protein 10 (IP10) Biomarker Activity (AID 2283068); settings: primary human keratinocytes with fibroblasts; actives raise or lower the signal
Summary of the method: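 Human keratinocyte plus foreskin fibroblast primary co-culture exposed to test chemical for 24 h; IP-10 measured by ELISA. Concentration-response fitted bidirectionally against DMSO control as baseline.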

[12] = BSK_KF3CT_SRB: Viability Assessment in the BioMAP Diversity Plus: KF3CT Assay (AID 2283069); settings: primary human keratinocytes with fibroblasts;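 note: read 24 h after compound addition; fitted for both signal gain and loss against DMSO baseline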
Summary of the method: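 Cytotoxicity was gauged by SRB staining (0.1% SRB, 10% TCA fixation, 560 nm) of parallel cultures at 24 h. The cells were primary human skin keratinocytes co-cultured with fibroblasts, and activity was fitted in both directions against DMSO.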

[13] = read-out: urokinase plasminogen activator (uPA), PLAU (gene 5328); assay: BSK_KF3CT_uPA: BioMAP Diversity Plus: KF3CT Assay for urokinase plasminogen activator (uPA) Biomarker Activity (AID 2283075); settings: primary human keratinocytes with fibroblasts; actives raise or lower the signal
Summary of the method: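 ELISA read-out of uPA 24 h after dosing human skin keratinocytes co-cultured with foreskin fibroblasts. Signal change fitted both ways relative to DMSO; sulforhodamine B on parallel cultures marks overt cytotoxicity.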

[14] = read-out: E-selectin (Homo sapiens) (UniProt P16581); assay: BSK_LPS_Eselectin: BioMAP Diversity Plus: LPS Assay for Eselectin Biomarker Activity (AID 2283077); settings: primary human HUVEC with PBMC; actives raise or lower the signal
Summary of the method: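 Human umbilical vein endothelial cells co-cultured with PBMC under LPS stimulation; cell-surface E-selectin measured by ELISA 24 h after dosing. Change in either direction versus DMSO, with SRB total-protein staining in parallel cultures for cytotoxicity.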

[15] = BSK_LPS_SRB: Viability Assessment in the BioMAP Diversity Plus: LPS Assay (AID 2283079); settings: primary human HUVEC with PBMC;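 note: total protein by sulforhodamine B absorbance as a cytotoxicity measure; measured one day after compound addition; fitted in both directions against DMSO so loss or gain of signal counts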
Summary of the method: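 Co-culture of human umbilical vein endothelial cells and PBMC, read 24 h after dosing. Total protein by 0.1% SRB staining after 10% TCA fixation, absorbance at 560 nm; bidirectional fit against DMSO.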

[16] = read-out: Macrophage colony-stimulating factor (MCSF), CSF1 (gene 1435); assay: BSK_LPS_MCSF: BioMAP Diversity Plus: LPS Assay for Macrophage colony-stimulating factor (MCSF) Biomarker Activity (AID 2283083); settings: primary human HUVEC with PBMC; actives raise or lower the signal
Summary of the method: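 HUVEC–PBMC co-culture, M-CSF measured by ELISA 24 h after chemical dosing. Fitted in both directions relative to DMSO as negative control; overt cytotoxicity assessed by SRB total-protein staining in parallel cultures.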

[17] = read-out: Tissue Factor, F3 (gene 2152); assay: BSK_LPS_TissueFactor: BioMAP Diversity Plus: LPS Assay for Tissue Factor Biomarker Activity (AID 2283084); settings: primary human HUVEC with PBMC; actives raise or lower the signal
Summary of the method: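 Human umbilical vein endothelial cells co-cultured with PBMC were dosed with compound. Cell-surface CD142 was measured by ELISA 24 h later. Activity was fitted bidirectionally against DMSO, with SRB total-protein staining in parallel cultures for cytotoxicity.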

[18] = read-out: Vascular cell adhesion molecule 1 (VCAM1), VCAM1 (gene 7412); assay: BSK_LPS_VCAM1: BioMAP Diversity Plus: LPS Assay for Vascular cell adhesion molecule 1 (VCAM1) Biomarker Activity (AID 2283086); settings: primary human HUVEC with PBMC; actives raise or lower the signal
Summary of the method: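 VCAM-1 quantified by ELISA in an LPS-activated co-culture of human endothelial cells and peripheral blood mononuclear cells, read 24 h post-treatment. Fitted in both directions versus DMSO; parallel SRB staining flags overt cytotoxicity.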

[19] = read-out: Monokine induced gamma interferon (MIG), CXCL9 (gene 4283); assay: BSK_SAg_MIG: BioMAP Diversity Plus: SAg Assay for Monokine induced gamma interferon (MIG) Biomarker Activity (AID 2283092); settings: primary human HUVEC with PBMC; actives raise or lower the signal
Summary of the method: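 ELISA readout of MIG/CXCL9; primary human umbilical vein endothelial cells co-cultured with peripheral blood mononuclear cells; 24 h post-dose; gain/loss fit vs DMSO baseline.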

[20] = read-out: Interleukin-8 (IL8), CXCL8 (gene 3576); assay: BSK_SAg_IL8: BioMAP Diversity Plus: SAg Assay for Interleukin-8 (IL8) Biomarker Activity (AID 2283094); settings: primary human HUVEC with PBMC; actives raise or lower the signal
Summary of the method: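 ELISA readout of IL-8 from a superantigen-activated endothelial/PBMC primary human co-culture, taken 24 h post-dosing and fitted in both directions against DMSO; parallel SRB total-protein staining flags overt cytotoxicity.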

Measured: AC50

Sequence of E-selectin (Homo sapiens) (P16581 whole entry, looked up): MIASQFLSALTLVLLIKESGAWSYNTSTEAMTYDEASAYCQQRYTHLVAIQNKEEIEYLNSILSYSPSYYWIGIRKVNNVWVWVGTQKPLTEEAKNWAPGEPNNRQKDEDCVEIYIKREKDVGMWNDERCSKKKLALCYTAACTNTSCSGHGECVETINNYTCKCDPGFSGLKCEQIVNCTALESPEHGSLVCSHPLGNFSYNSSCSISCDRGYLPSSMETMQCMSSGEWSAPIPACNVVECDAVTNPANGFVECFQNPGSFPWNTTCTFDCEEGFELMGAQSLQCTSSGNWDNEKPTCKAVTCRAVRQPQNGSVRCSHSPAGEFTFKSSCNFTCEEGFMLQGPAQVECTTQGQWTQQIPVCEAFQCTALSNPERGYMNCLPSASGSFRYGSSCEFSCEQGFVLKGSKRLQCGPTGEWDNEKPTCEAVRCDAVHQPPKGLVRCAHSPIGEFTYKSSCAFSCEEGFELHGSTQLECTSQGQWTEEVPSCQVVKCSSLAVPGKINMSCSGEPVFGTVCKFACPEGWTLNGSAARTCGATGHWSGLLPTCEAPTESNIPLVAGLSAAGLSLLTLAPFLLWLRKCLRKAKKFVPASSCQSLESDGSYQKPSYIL

C=CCN(CC=C)C(=O)C(Cl)Cl
inactive: all assays above

CC(C)(C)C(O)C(Oc1ccc(-c2ccccc2)cc1)n1cncn1 (stereo unspecified)
active: [1] 14.4 µM
inactive: all other assays above

O=c1c2ccccc2c(=O)c2c1cc(Cl)c1[nH]c3c([nH]c12)c(Cl)cc1c(=O)c2ccccc2c(=O)c13
active: [2] 29 µM | [8] 14.4 µM
inactive: all other assays above

O=C(CCl)c1ccccc1
inactive: [1] | [3]
active: [2] 4.64 µM | [4] 7.52 µM | [5] 1.4 µM | [6] 6.78 µM | [7] 9.79 µM | [8] 2.56 µM | [9] 6.44 µM | [10] 21.3 µM | [11] 13.8 µM | [12] 30.9 µM | [13] 30 µM | [14] 6.13 µM | [15] 15.2 µM | [16] 4.37 µM | [17] 5.81 µM | [18] 3.68 µM | [19] 8.77 µM | [20] 5.88 µM

O=S(=O)(c1ccccc1)c1ccccc1
inactive: all assays above

Cc1ccc(OP(=O)(Oc2ccc(C)cc2)Oc2ccc(C)cc2)cc1 (tested in a mixture with another compound)
active: [5] 20 µM | [15] 20 µM | [16] 16.1 µM | [20] 10.6 µM
inactive: all other assays above

N#CCCCCC#N
inactive: all assays above

CC(C)CCCCCCCOC(=O)c1ccccc1C(=O)OCCCCCCCC(C)C
inactive: all assays above

CC1(C)[C@H](C(=O)O[C@H](C#N)c2cccc(Oc3ccccc3)c2)[C@@H]1C=C(Br)Br
inactive: all assays above

O=[N+]([O-])c1ccc(Cl)cc1
inactive: all assays above

O=C1C=CC(=O)C=C1
inactive: [1] | [3] | [4] | [12] | [15] | [17] | [19] | [20]
active: [2] 16.8 µM and 23.7 µM | [5] 11.2 µM and 2.81 µM | [6] 11.2 µM and 28.8 µM | [7] 32.2 µM and 26.5 µM | [8] 19 µM and 12.8 µM | [9] 20 µM and 19.2 µM | [10] 24.5 µM and 21.7 µM | [11] 27.8 µM and 24.1 µM | [13] 30.9 µM and 30.6 µM | [14] 26.4 µM and 30.4 µM | [16] 20 µM and 28.7 µM | [18] 20 µM | [19] 35.6 µM

CCC(C)c1cc([N+](=O)[O-])cc([N+](=O)[O-])c1OC(=O)C=C(C)C (stereo unspecified)
inactive: [3] | [4] | [20]
active: [1] 7.73 µM | [2] 7.21 µM | [5] 5.09 µM | [6] 9.88 µM | [7] 12.3 µM | [8] 5.91 µM | [9] 3.95 µM | [10] 25 µM | [11] 13.9 µM | [12] 31.7 µM | [13] 30.3 µM | [14] 13.3 µM | [15] 13.3 µM | [16] 13 µM | [17] 33.5 µM | [18] 20 µM | [19] 35 µM

COC(C)(C)CCC[C@H](C)C/C=C/C(C)=C/C(=O)OC(C)C
inactive: [3] | [4] | [10] | [12] | [13] | [19] | [20]
active: [1] 20 µM | [2] 33.7 µM | [5] 31.2 µM | [6] 33.2 µM | [7] 32.5 µM | [8] 25 µM | [9] 28.4 µM | [11] 33.6 µM | [14] 35.3 µM | [15] 29.5 µM | [16] 20.5 µM | [17] 26.8 µM | [18] 27.4 µM

CNC(=O)Oc1cc(C)c(SC)c(C)c1
active: [1] 8.16 µM | [18] 20 µM
inactive: all other assays above

CCc1cc(C)cc(CC)c1-c1c(OC(=O)C(C)(C)C)n2n(c1=O)CCOCC2
active: [1] 8.26 µM | [5] 25.2 µM | [9] 3.97 µM | [18] 3.97 µM
inactive: all other assays above
